The values below come from PubChem BioAssay AID652154 (Broad Institute, 2013).

In all, about 360,000 compounds went through this assay and about 4,200 (1.2%) were called active. The list comes from a sample in which actives are over-represented; it also holds similar structures and randomly drawn compounds. A number with no mark means an inactive call.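 How the source made its calls: active means mean replicate inhibition at least 60% with every replicate also reaching 60%; inconclusive means only one of the two criteria is met; inactive means mean below 60% and not all replicates reaching 60%.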

The nature of this experiment: PAX8 transcriptional activity inhibition in RMG-I – RMG-I cells, luciferase, single concentration, primary screen (AID 652154).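 Further: luciferase light reporting Pax8 driven TPO promoter activity; plate controls were median of neutral control wells for no effect and mitoxantrone controls for full effect.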 The note with it: RMG-I TPO-luciferase reporter, SteadyGlo, 24 h; at 12.6 µM; active compounds read high. For orientation: A reporter such as luciferase makes a cellular process visible.
A word on the inhibition: it is the relative decrease from the control value, in per cent. Take `C[C@@H]1CN([C@H](C)CO)C(=O)c2c(c3ccccc3n2C)-c2ccccc2CO[C@H]1CN(C)S(=O)(=O)c1ccccc1F`: the inhibition is 40.5%. For `COc1cccc(CN(C)C[C@H]2OCc3ccccc3-c3c(n(C)c4ccccc34)C(=O)N([C@@H](C)CO)C[C@@H]2C)c1` the value was 11%. For `COc1ccc(S(=O)(=O)Nc2ccc3c(c2)CC(=O)N([C@H](C)CO)C[C@H](C)[C@H](CN(C)Cc2ccc(C(F)(F)F)cc2)O3)cc1`, the inhibition was 7.06%. In the case of `COc1ccnc(Oc2ccccc2)c1-c1ncn[nH]1`, the inhibition was 84.6% (active). For `Cc1ccc(S(=O)(=O)Nc2ccc3c(c2)C(=O)N([C@H](C)CO)C[C@H](C)[C@@H](CN(C)Cc2ccccc2)OCCCC[C@H](C)O3)cc1` the value was -7.59%; for `COc1cccc(-n2c(=S)[nH]c3c(oc4ccccc43)c2=O)c1`, 3.59%.

For `O=C(C[C@H]1CC[C@H]2[C@@H](COC[C@@H](O)CN2Cc2cccc(C(F)(F)F)c2)O1)NCc1ccncc1`, the inhibition was -1.84%. For `COCC(=O)Nc1ccc2c(c1)C(=O)N(C)C[C@@H](OC)[C@H](C)CN(C(=O)c1cccnc1)[C@H](C)CO2` the value was -16.5%; for `C[C@@H]1CCCCO[C@@H](CN(C)Cc2ccncc2)[C@H](C)CN([C@H](C)CO)C(=O)c2cc(NC(=O)NC3CCCCC3)ccc2O1`, 8.64%. For `CCC(=O)Nc1ccc2c(c1)OC[C@H](C)N(C(=O)Cc1cccnc1)C[C@@H](C)[C@@H](OC)CN(C)C2=O` the value was 19.9%; for `COCC#Cc1ccc([C@H]2[C@H]3CN(Cc4ccncc4)CCCCN3[C@H]2CO)cc1`, 12.1%; for `COc1ccc(NC(=O)N(C)C[C@H]2Oc3ccc(NS(=O)(=O)c4ccc(C)cc4)cc3C(=O)N([C@@H](C)CO)C[C@H]2C)cc1`, 2.38%.

Consider `Cc1ccc(S(=O)(=O)Nc2ccc3c(c2)CC(=O)N([C@H](C)CO)C[C@@H](C)[C@H](CN(C)Cc2ccc(C(F)(F)F)cc2)O3)cc1`, for which the inhibition is 70.8% (active). For `CCCCc1c(-c2ccc(Cl)cc2)ncn1CCc1ccccc1OC` the value was 33.1%; for `COC(=O)/C=C\C(=O)Nc1cccc([N+](=O)[O-])c1`, 87.5% (active); for `O=C(C[C@@H]1CC[C@H]2[C@@H](COC[C@H](O)CN2Cc2ccc(F)cc2)O1)N1CCc2ccccc2C1`, -7.32%.

As for `Cc1ccc(COc2ccc(/C=N/NC(=O)CN3CCCCC3)cc2)cc1`, the inhibition is -222%. On to `C/C(=N\NC(=O)c1cccc(N2CCCC2=O)c1)c1ccc(N)cc1`, for which the inhibition was -0.282%.

As to `Oc1c(Cl)cc(Cl)c(Cl)c1Cc1c(O)c(Cl)cc(Cl)c1Cl`, the inhibition is 107% (active). For `Cc1cccc2sc(N(CCCN(C)C)C(=O)CCS(=O)(=O)c3ccccc3)nc12` the value was 95.4% (active); for `CNC(=O)C[C@H]1CC[C@@H]2[C@@H](COc3ccc(NC(=O)c4ccc(F)c(F)c4)cc3C(=O)N2C)O1`, -18.3%. For `COc1ccc(C#Cc2ccc3c(c2)[C@]2(C(=O)N3)[C@H](c3ccccc3OCCO)N3[C@H](c4ccccc4)[C@H](c4ccccc4)OC(=O)[C@H]3[C@@H]2C(=O)N2CCCCCCC2)cc1` the value was 0.581%; for `C[C@@H]1CN([C@H](C)CO)C(=O)Cc2cc(NC(=O)CCN3CCOCC3)ccc2O[C@H]1CN(C)Cc1ccncc1`, -2.37%; for `CCOC(=O)c1c(C)[nH]c(C)c1S(=O)(=O)NCCCc1ccco1`, -4.09%. For `C[C@@H](NC(=O)C[C@H]1C=C[C@@H](NC(=O)CN2CCOCC2)[C@@H](CO)O1)c1ccccc1` the value was -7.59%; for `COc1ccc(S(=O)(=O)N(C)C[C@H]2OCCCC[C@@H](C)Oc3ccc(NC(=O)NC(C)C)cc3C(=O)N([C@H](C)CO)C[C@H]2C)cc1`, 17%; for `COc1ccc(NC(=O)Nc2ccc3c(c2)C(=O)N([C@@H](C)CO)C[C@H](C)[C@H](CN(C)Cc2ccc(C(F)(F)F)cc2)OCCCC[C@H](C)O3)cc1`, 71.6% (active).

For `O=C(N/N=C/c1ccccc1O)/C(=C/c1ccccc1)CCO`, the inhibition was 8.09%.

For the compound `COc1ccc2[nH]c(C(=O)Nc3ccccc3Cl)cc2c1`, the inhibition is -22.1%.

Regarding `C[C@H](CO)N1C[C@H](C)[C@@H](CN(C)Cc2ccccn2)Oc2ncc(-c3cccc(F)c3)cc2C1=O`, the inhibition is -0.625%. For `CSc1ccc(-c2c(C#N)c(N)nc3c2c(C)nn3-c2ccccc2)cc1` the value was 66.4% (active); for `O=C(Nc1cc(Cl)cc(Cl)c1)N[C@@H]1CC[C@H](CCNS(=O)(=O)c2cccc(F)c2)O[C@H]1CO`, 13.6%; for `O=C(C1CCCC1)N1CC(=O)N2[C@H](CO)[C@H](c3ccc(Br)cc3)[C@H]2C1`, -9.22%. For `CCCc1cn(CC[C@H]2CC[C@@H](NS(=O)(=O)c3ccccc3Cl)[C@@H](CO)O2)nn1` the value was -2.22%; for `O=C(c1ccccc1)N1C[C@@H]2[C@H](c3ccccc31)[C@@H](CO)N2Cc1cc(F)ccc1F`, 28%. For `Cc1ccc(NC(=O)O/N=C/c2cccc([N+](=O)[O-])c2)cc1` the value was -64.7%.

Turning to `COc1ccc(-c2nc3ccc(Br)cn3c2Cc2ccc(C)cc2)cc1OC`, the inhibition is -53.2%. For `C=C1C(=O)OC2C1CCC(C)=CCCC1(C)OC21` (stereo unspecified) the value was 108% (active). On to `CC(C)=CCc1ccc(O)c(=O)cc1C(C)C`, for which the inhibition is 79.1% (active). For `Cc1ccc(S(=O)(=O)N[C@H]2CC[C@H](CC(=O)NCc3ccccc3F)O[C@@H]2CO)cc1` the value was 3.28%; for `COc1ccccc1NC(=O)N1CC(=O)N2[C@H](C1)[C@H](c1ccc(C#Cc3ccccc3)cc1)[C@@H]2CO`, 61.7% (active).

As for `CC1(C)CC(=O)C=C(N2CCOCC2)C1`, the inhibition is 7.18%. For `CC(=O)Nc1ccc2c(c1)C(=O)N(C)[C@@H]1CC[C@H](CC(=O)NCc3ccccc3)O[C@H]1CO2` the value was -2.89%; for `COCCSc1nnc(NC(=O)CCS(=O)(=O)Cc2ccccc2)s1`, 65.7% (active); for `C[C@@H]1CN([C@H](C)CO)C(=O)Cc2cc(NC(=O)Nc3ccccc3)ccc2O[C@H]1CN(C)Cc1ccc(Cl)c(Cl)c1`, 8.31%. `OC[C@@H]1[C@H](c2ccc(C#CC3CC3)cc2)[C@@H]2CN(CCC(F)(F)F)CCCCN12`: the inhibition is -6.92%. For `COc1ccc(NC(=O)Nc2ccc3c(c2)C(=O)N([C@@H](C)CO)C[C@H](C)[C@@H](CN(C)C(=O)NC2CCCCC2)O3)cc1` the value was -4.33%; for `Cc1ccc(S(=O)(=O)Nc2ccc3c(c2)C(=O)N([C@@H](C)CO)C[C@@H](C)[C@H](CN(C)C(=O)Nc2cccc4ccccc24)OCCCC[C@H](C)O3)cc1`, 22.8%; for `C=CCC[C@H](Cc1ccc(F)cc1)C(=O)OC[C@@H](Cc1c[nH]c2ccccc12)NC(=O)[C@H](CC=C)CC(=O)N[C@H](CO)Cc1ccccc1`, 75.3% (active). As for `Cc1cccc(-c2ccc([C@@H]3[C@H]4CN(C(=O)c5ccccc5)CC(=O)N4[C@H]3CO)cc2)c1`, the inhibition is 23.1%. For `COc1ccccc1C1C2=C(COC2=O)Nc2cc3c(cc21)OCO3` (stereo unspecified), the inhibition is 85.6% (active). Consider `CCCC#Cc1ccc([C@H]2[C@H](CO)N3CCCCN(S(=O)(=O)CC)C[C@@H]23)cc1`, for which the inhibition was -26.1%. For `C/C=C/c1ccccc1[C@@H]1[C@@H](CO)N(S(=O)(=O)c2cccc(F)c2)[C@H]1C#N` the value was -12.9%. For `COc1ccc(C(=O)NNC(=O)c2cc(C)[nH]n2)cc1` the value was -12.8%; for `C[C@@H]1CCCCO[C@@H](CN(C)S(=O)(=O)c2cn(C)cn2)[C@H](C)CN([C@H](C)CO)C(=O)c2cc(NS(=O)(=O)c3ccc(Cl)cc3)ccc2O1`, 4.97%. Take `C[C@H]1CN([C@@H](C)CO)S(=O)(=O)c2ccc(C3=CCCC3)cc2O[C@H]1CN(C)C(=O)Cc1ccncc1`: the inhibition is 1.78%. For `CCS(=O)(=O)Nc1ccc2c(c1)C(=O)N(C)[C@@H]1CC[C@@H](CC(=O)NC)O[C@H]1CO2` the value was -18%. For `Cc1noc(C)c1NC(=O)N(C)C[C@@H]1OCCCC[C@H](C)Oc2ccc(NC(=O)C3CCCCC3)cc2C(=O)N([C@H](C)CO)C[C@@H]1C` the value was 9.59%; for `C[C@@H]1CN([C@H](C)CO)S(=O)(=O)c2ccc(C#CCC3CCCC3)cc2O[C@H]1CN(C)C(=O)CC1CC1`, 23.3%. As for `C[C@@H]1CN([C@@H](C)CO)C(=O)Cc2cc(NC(=O)Nc3ccc(F)cc3)ccc2O[C@@H]1CN(C)C`, the inhibition is -0.58%. For `Cc1[nH]c2ccccc2c1C(=O)COC(=O)c1c(-c2ccccc2)noc1C` the value was 20.4%.
